Source: PubChem BioAssay (NCI)
Several values for one entry are separate records, joined by “and”; a condition that tells them apart may be missing. Equal values may be shown once. About 79,000 compounds went through this panel and 15% of them were active in at least one assay; those are over-represented in the sample as a whole. A number with no mark means an inactive call. Activity calls are given as the source filed them. No stated cut-off is given here; in the data, active means growth inhibition above about 70%; inactive means the rest.

Assay: NCI Yeast Anticancer Drug Screen. Data for the mlh1 rad18 strain (AID 175)
Details: S. cerevisiae mlh1 rad18 strain growth inhibition, active compounds read high
Procedure: Growth inhibition of yeast strains with defined genetic alterations is measured as a screen for potential anti-cancer activity. Selected strains with alterations in DNA damage repair or cell cycle control were exposed to compounds and growth inhibition was measured relative to vehicle treated controls. The strain used in this assay is mlh1 rad18

[1] = at 5.0 µM (retest, dose inferred, filed as 0.5)
[2] = at 50.0 µM (retest, dose inferred, filed as 5.0)

SMILES	growth inhibition [1]	growth inhibition [2]	growth inhibition (at 50.0 µM)
CCCCCCCCCCCC[N+](C)(C)Cc1ccccc1 (tested in a mixture with another compound)	94% (active) and 74% (active) and 78% (active)	100% (active)	99.5% (active) and 98.9% (active)
O=Cn1c2ccccc2c2ccccc21	54%	97% (active)	70.8% (active)
CCOc1ccccc1N1C(=O)CC(Sc2ccccc2N)C1=O (configuration not stated)	37%	70% (active)	16.5%
Cc1ccc2c(/C=C/c3ccc(N(C)C)cc3)ccnc2c1C	1%	14%	81.8% (active)
COc1ccc2c(C)cc(N/N=C/c3sccc3C)nc2c1	27%	94% (active)	76.3% (active)
CCC(C)/C(C)=N/NC(N)=O (configuration not stated)	1%	76% (active)	68%
COc1ccc(C(=O)OCCc2ccccc2)cc1	10%	64%	-16.4%
CC1=Cc2ccc(C)cc2C(=O)C1=O	66%	99% (active)	99.2% (active)
CN(C)CCNC(=O)c1cccc2nc3c(ccc4ccccc43)nc12	7%	92% (active)	90.2% (active)
CC(=O)O/N=C/c1c2ccccc2cc2ccccc12	80% (active)	92% (active)	33%
O=C1c2ccccc2C(=O)C1C(c1ccc(F)cc1)C1C(=O)c2ccccc2C1=O	8%	74% (active)	72.1% (active)
c1ccc(C2=NNC3c4ccccc4-c4ccccc4N3C2)cc1 (configuration not stated)	11%	50%	34%
CN(C)CCC(=O)c1c[nH]c2ccccc12	47%	97% (active)	45.8%
CN(C)CCn1c2ccccc2c2nc3cc4ccccc4cc3nc21	34%	98% (active)	71.2% (active)
